Test [1] can be described thus: qHTS assay for small molecules that induce genotoxicity in human embryonic kidney cells expressing luciferase-tagged ATAD5 (AID 651632). Further: nearly all actives have a fitted effect of over 15% in size. Further: potency means the concentration at half of the fitted maximal effect. Put shortly: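 Luminescent reporter readout, HEK293T ATAD5-luc line: 16 hr drug exposure (37C, 5% CO2) followed by Amplite, 30 min RT.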
Test [2] can be described thus: qHTS assay for small molecule agonists of the p53 signaling pathway - cell viability (AID 651633; calls by dose curve;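 further: p53RE-bla HCT reporter cells with a stable beta-lactamase p53 reporter; nearly all actives have a fitted effect of over 30% in size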). The procedure, abridged: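 p53RE-bla cells were treated with compound for 16 hours at 37 C. Cytotoxicity was then measured as CellTiter-Glo luminescence after 30 min at room temperature.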
On the technique in general: Quantitative high-throughput screening tests each substance at several concentrations.

Test [3] can be described thus: qHTS assay for small molecule disruptors of the mitochondrial membrane potential - cell viability (AID 720634; calls by dose curve;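 further: human HepG2 liver cancer cells; nearly all actives have a fitted effect of over 20% in size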). Put shortly:
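HepG2, 1 hr compound, 37 C. ATP luminescence via CellTiter-Glo, 30 min RT, same well as m-MPI.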

The nature of test [4]: qHTS assay to test for compound auto fluorescence at 590 nm (red) in HepG2 cells (AID 720674). The procedure, abridged: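 HepG2 cells, 2,000 per well in MEM with 10% FBS, attached overnight at 37 C, then got 23 nL compound or DMSO. After 1 hr at 37 C, 5% CO2, red fluorescence was read at 540/590 nm against Rose Bengal sodium as reference.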
Test [5] in a line: qHTS assay to test for compound auto fluorescence at 535 nm (green) in HepG2 cells (AID 720675).
Test [6] is described as follows: qHTS assay to test for compound auto fluorescence at 460 nm (blue) in HEK293 cells (AID 720678). The procedure, abridged:
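After cell attachment (4-5 hr, 37C), compounds were pinned onto HEK293 monolayers in 10% dialyzed FBS medium. The blue channel (405/460 nm) was read following overnight culture. Equivalency was calculated against triamterene.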

Test [7] can be described thus: qHTS assay to test for compound auto fluorescence at 590 nm (red) in HEK293 cells (AID 720679). The procedure, abridged:
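Plates of HEK293 cells (10% dialyzed FBS) are treated with 23 nL compound or DMSO vehicle after a 4-5 hr attachment period, incubated overnight at 37C, and read for red fluorescence at 540/590nm.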

Test [8] can be described thus: qHTS assay to test for compound auto fluorescence at 535 nm (green) in HEK293 cells (AID 720680).
Test [9] in a line: qHTS assay to test for compound auto fluorescence at 460 nm (blue) in HEK293 cell free culture (AID 720681). Put shortly:
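Compounds were added to cell-free DMEM with 10% FBS and fluorescence read directly. The blue channel used 405 nm excitation and 460 nm emission, with triamterene as the reference fluorophore.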

Test [10] can be described thus: qHTS assay to test for compound auto fluorescence at 535 nm (green) in HEK293 cell free culture (AID 720682). The procedure, abridged:
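DMEM + 10% FBS, cell-free; cpd or DMSO pinned in; Ex485/Em535 read; output as fluorescein-equivalent signal.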

Test [11] is described as follows: qHTS assay to test for compound auto fluorescence at 590 nm (red) in HEK293 cell free culture (AID 720683). Put shortly: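 Cell-free wells of DMEM with 10% FBS received compound, and intrinsic fluorescence was read at excitation/emission 540/590 nm. Values expressed as equivalence to Rose Bengal sodium.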
A short description of test [12]: qHTS assay to test for compound auto fluorescence at 590 nm (red) in HepG2 cell free culture (AID 720684). The procedure, abridged:
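Compound was pinned into wells holding MEM with 10% FBS and no cells, and red fluorescence was read at Ex/Em 540/590 nm. Signal is expressed as auto fluorescence equivalency relative to Rose Bengal sodium.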

A short description of test [13]: qHTS assay to test for compound auto fluorescence at 460 nm (blue) in HepG2 cell free culture (AID 720685). The procedure, abridged: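 Compound (23 nL) or DMSO pinned into cell-free MEM with 10% FBS; blue fluorescence read at 405/460 nm excitation/emission, expressed as auto-fluorescence equivalency to triamterene.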
Test [14] can be described thus: qHTS assay to test for compound auto fluorescence at 535 nm (green) in HepG2 cell free culture (AID 720686).
A short description of test [15]: qHTS assay to test for compound auto fluorescence at 460 nm (blue) in HepG2 cells (AID 720687). Put shortly: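 HepG2 cells in MEM with 10% FBS, attached overnight at 37 C, were exposed to compound or DMSO for 1 hr at 37 C, 5% CO2. Blue fluorescence was read at 405/460 nm, with triamterene as reference fluorophore.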
Test [16] deals with Glucocorticoid receptor (Homo sapiens) (UniProt P04150). Description: qHTS assay to identify small molecule agonists of the glucocorticoid receptor (GR) signaling pathway (AID 720691; active means well fitted activation curve with a large enough effect in the signal ratio in the repeat runs, not every such curve was filed as active; the % refers to the signal ratio). The conditions noted are these: GR-bla HeLa, beta-lactamase reporter ratio, 18 h; activation: at 62.4 µM (top of the series) unless noted. Put shortly: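 qHTS in GR-bla HeLa cells: 4 h settling at 37 C/5% CO2, 18 h compound incubation at 37 C, 2 h LiveBLAzer B/G FRET substrate at room temperature, fluorescence intensity measured.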
Glucocorticoid receptor (Homo sapiens), sequence (P04150 whole entry, looked up): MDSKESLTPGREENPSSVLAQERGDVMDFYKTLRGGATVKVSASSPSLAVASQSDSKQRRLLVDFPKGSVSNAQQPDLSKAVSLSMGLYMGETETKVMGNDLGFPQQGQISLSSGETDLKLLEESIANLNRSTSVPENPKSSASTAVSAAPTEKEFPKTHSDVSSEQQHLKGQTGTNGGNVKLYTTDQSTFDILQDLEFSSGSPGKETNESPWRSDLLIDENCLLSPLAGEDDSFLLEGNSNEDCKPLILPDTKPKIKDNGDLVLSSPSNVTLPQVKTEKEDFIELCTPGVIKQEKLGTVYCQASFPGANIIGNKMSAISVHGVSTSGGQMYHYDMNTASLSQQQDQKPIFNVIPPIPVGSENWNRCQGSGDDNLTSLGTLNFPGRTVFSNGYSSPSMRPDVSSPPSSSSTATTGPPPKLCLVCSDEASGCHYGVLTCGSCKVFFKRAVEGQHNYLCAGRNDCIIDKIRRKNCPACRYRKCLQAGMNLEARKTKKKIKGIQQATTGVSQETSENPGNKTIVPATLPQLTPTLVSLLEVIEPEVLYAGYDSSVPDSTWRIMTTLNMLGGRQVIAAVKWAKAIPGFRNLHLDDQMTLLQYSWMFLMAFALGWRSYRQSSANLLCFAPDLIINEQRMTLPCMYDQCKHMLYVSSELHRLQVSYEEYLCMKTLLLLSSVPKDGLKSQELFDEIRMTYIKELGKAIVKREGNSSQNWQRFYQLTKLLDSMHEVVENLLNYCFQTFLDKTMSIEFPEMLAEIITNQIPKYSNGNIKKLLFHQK

Test [17] is described as follows: qHTS assay for small molecules that induce genotoxicity in human embryonic kidney cells expressing luciferase-tagged ATAD5 - cell viability (AID 651634; calls by dose curve; further: nearly all actives have a fitted effect of over 25% in size). Put shortly:
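Viability read: CellTiter-Fluor fluorescence, 30 min at 37C. Cells: HEK293T, luciferase-tagged ATAD5. Exposure: 15.5 hr, 37C, 5% CO2, compound or DMSO vehicle.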

Test [18] deals with Glucocorticoid receptor (Homo sapiens) (UniProt P04150). Description: qHTS assay to identify small molecule antagonists of the glucocorticoid receptor (GR) signaling pathway (AID 720692; active means well fitted inhibition curve with a large enough effect in the signal ratio in the repeat runs, not every such curve was filed as active; the % refers to the signal ratio). Put shortly:
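Inhibition of glucocorticoid signalling is measured in HeLa cells with a GRE-controlled beta-lactamase reporter; cells are co-treated with compound and 5 nM dexamethasone (final) for 18 h before FRET substrate readout.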

The nature of test [19]: qHTS assay for small molecule disruptors of the mitochondrial membrane potential (AID 720635). Further: potency means the concentration at half of the fitted maximal effect. The procedure, abridged:
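HepG2 cells exposed to compound 1 hr at 37C, then Mito-MPS dye 30 min. Ratio read of aggregate (540/590 nm) versus monomer (490/535 nm) fluorescence.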

The values below come from PubChem BioAssay (Tox21).

Records with an inconclusive call do not appear. Activity calls are given as the source filed them. Unless noted, the call rests on the fitted dose curve; in most records, active means well fitted curve in the direction sought with a large enough effect in the repeat runs; inconclusive means weak or mixed curves; inactive means no such curve, though single readings can be large; an effect the other way counts as inactive or inconclusive.

Turning to `OCCN1CCN(CCCN2c3ccccc3C=Cc3ccccc32)CC1`, the Potency entry in test [1], in test [2], in test [3], in test [4], in [5] and in test [7] was “inactive” in each case. For the same molecule, the Potency entry in [11], in test [12], in [14] and in test [16] was “inactive” in each case. The molecule was classed as inactive in test [6], in test [8], in test [9], in test [10], in test [13] and in test [15].

In the case of `NCCCN1CCOCC1`, the Potency result in [1], in test [2], in test [17], in [3], in test [4] and in test [7] was “inactive” each time. For the same molecule, the Potency result in test [12], in test [14], in test [16] and in [18] was “inactive” throughout. Moreover, the call in test [6], in test [8], in test [9], in test [10], in test [13] and in [15] was inactive.

For `O=C(O)C1(C(=O)Nc2ccc(Cl)cc2Cl)CC1`, the figures for the Potency in test [1] and in [19] were 1.93 µM (active) and 8.63 µM (active), respectively. Further, the Potency entry in [2], in [17], in test [4], in test [5], in test [7] and in [11] was “inactive” in each case. Moreover, the Potency entry in [12] and in test [14] was “inactive” throughout. The call in test [6], in test [8], in [10], in [13] and in test [15] was inactive.
